Hits are enriched below; roughly 10% of the tested compounds scored in any of these assays.
PLK1 PBD block = qHTS for Inhibitors of PLK1-PDB (polo-like kinase 1 - polo-box domain): Primary Screen | Potency, µM, usual class: inhibitors | 360,000 compounds, 2.8% hits | Plk1 PBD binding of FITC phosphopeptide, fluorescence polarization | Serine/threonine-protein kinase PLK1 (Homo sapiens), P53350 | AID 720504, 2013; further: series mostly up to about 57 µM; nearly all actives have a fitted effect of over 65% in size
G9a block = qHTS Assay for Inhibitors of Histone Lysine Methyltransferase G9a | Histone-lysine N-methyltransferase EHMT2 (Homo sapiens), Q96KQ7 | G9a H3K9 monomethylation, AlphaScreen, 2 h | Potency, µM (doses to about 102 µM), usual class: inhibitors | 350,000 compounds, 8.8% hits | AID 504332, 2011; further: nearly all actives have a fitted effect of over 75% in size
Target sequence (Q96KQ7 913-1193 limits assumed): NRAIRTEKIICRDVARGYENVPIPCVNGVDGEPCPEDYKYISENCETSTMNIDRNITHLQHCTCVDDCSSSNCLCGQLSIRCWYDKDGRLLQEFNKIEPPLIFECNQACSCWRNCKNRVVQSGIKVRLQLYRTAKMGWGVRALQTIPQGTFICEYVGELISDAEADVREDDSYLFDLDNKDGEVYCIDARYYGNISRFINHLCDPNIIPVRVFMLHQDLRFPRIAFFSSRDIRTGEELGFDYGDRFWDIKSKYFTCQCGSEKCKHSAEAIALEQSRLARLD
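G9a (20 nM) was preincubated 15 min with compound, then reacted 2 h at room temperature with 500 nM biotin-H3K9 peptide and 20 µM SAM. Monomethyl-H3K9 detected by AlphaScreen using anti-H3K9me1 antibody.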
Sfp PPTase inh = qHTS Assay for Inhibitors of Bacillus subtilis Sfp phosphopantetheinyl transferase (PPTase); 310,000 compounds, 3.5% hits; Biochemical Sfp PPTase activity, qHTS; Potency, µM, usual class: inhibitors;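 further: the enzyme is Sfp with the accession as filed and its product quenches rhodamine fluorescence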
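Fluorescence-quenching assay: 15 nM Sfp-PPTase preincubated 15 min at room temperature with compound, then 5 uM rhodamine-CoA and 12.5 uM BHQ-2-labelled YbbR peptide added. Fluorescence (ex 525/em 598 nm) read at start and after 30 min; difference gives rate.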
MmCpn inh = Inhibitors of TCP-1 ring complex (TRiC) of Methanococcus maripaludis (MmCpn): qHTS; Chaperonin Mm-Cpn (Methanococcus maripaludis); purified Mm-Cpn ATPase, ADP Transcreener TR-FRET; Potency, µM (series often up to 76.9 µM), actives largely listed as inhibitors; 330,000 compounds, 0.031% hits; AID 504842, 2011; further: nearly all actives have a fitted effect of over 80% in size
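Eu-cryptate anti-ADP/ADP-d2 competition gives a ratio inversely related to ADP. Enzyme at 25 nM was pre-exposed to compound for 10 min, then given 10 uM ATP for 30 min, 37°C throughout.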
CCT modulator = High-Throughput Screening for Modulators of Cytosolic Chaperonin Activity | purified chaperonin ATPase assay, HTRF ADP detection, 30 min | activity change, % (test concentration not listed), hits read low | 360,000 compounds, 0.3% hits; in the data active means activity change below about -30%
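We incubate TRiC, 40 or 20 nM final, with library compounds at 76 uM and 10 uM ATP for 30 min at 37 °C. ADP formed is detected with Transcreener HTRF reagents after 30 min at room temperature.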
VDR inh = Inhibitors of the vitamin D receptor (VDR): qHTS; Vitamin D3 receptor (Homo sapiens), P11473; VDR-SRC2-3 peptide fluorescence polarization, 2 h; Potency, µM, usual class: inhibitors; 400,000 compounds, 0.93% hits; AID 504847, 2011
Target sequence (P11473 whole entry, looked up): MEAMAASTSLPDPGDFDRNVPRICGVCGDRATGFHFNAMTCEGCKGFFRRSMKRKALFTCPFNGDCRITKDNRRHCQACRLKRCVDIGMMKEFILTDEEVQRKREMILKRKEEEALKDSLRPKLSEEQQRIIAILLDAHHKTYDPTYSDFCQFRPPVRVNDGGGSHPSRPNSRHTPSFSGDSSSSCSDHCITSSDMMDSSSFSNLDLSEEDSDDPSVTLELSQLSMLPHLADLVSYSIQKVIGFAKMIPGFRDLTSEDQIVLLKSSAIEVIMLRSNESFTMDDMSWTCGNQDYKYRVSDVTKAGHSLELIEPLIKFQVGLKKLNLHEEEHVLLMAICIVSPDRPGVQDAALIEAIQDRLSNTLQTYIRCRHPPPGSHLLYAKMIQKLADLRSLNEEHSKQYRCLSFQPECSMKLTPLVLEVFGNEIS
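Two reagent solutions held at 4 deg C in the dark were dispensed, compounds pinned at 23 nl, and the mixture incubated 2 h at room temperature. Read-out: fluorescence polarization of VDR–SRC2-3 peptide binding.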
Large screens that a line does not name were inactive. Unless noted, the call rests on the fitted dose curve; in most records, active means well fitted curve in the direction sought with a large enough effect; inconclusive means small, poorly fitted or top-dose-only effect, or another doubt; inactive means no such curve, though single readings can be large; an effect the other way counts as inactive or inconclusive.

Cc1ccc2cc(C(c3nnnn3Cc3ccccc3)N3CCc4ccccc43)c(=O)[nH]c2c1 (configuration not stated)	none
CCOc1ccc(-c2nnc(SCC(=O)NCc3ccccc3Cl)o2)cc1	G9a block inconclusive (no result: PLK1 PBD block, Sfp PPTase inh, MmCpn inh, CCT modulator)
Cc1cccc(OC(=O)c2cc(-c3ccc4c(c3)OCCO4)on2)c1C	G9a block inconclusive (no result: PLK1 PBD block, Sfp PPTase inh, MmCpn inh, CCT modulator)
CN(CC(=O)Nc1ccc(Cl)c(C(F)(F)F)c1)C(=O)Cn1cc([N+](=O)[O-])ccc1=O	G9a block 6.3µM (no result: Sfp PPTase inh)
COc1ccc2cc(CCNC(=O)c3ccco3)c(=O)[nH]c2c1	G9a block 45µM
O=C(Nc1ccc(N2CCN(CCOc3ccc(Cl)cc3)CC2)c(C(=O)O)c1)c1ccc(F)cc1	none (no result: PLK1 PBD block, Sfp PPTase inh, MmCpn inh, CCT modulator)
C(=N\Nc1ccccn1)/c1ccc(N2CCOCC2)cc1	Sfp PPTase inh 40µM
O=C(N/N=C/c1ccncc1)C12CC3CC(CC(C3)C1)C2	PLK1 PBD block 38µM
CC1CCN(C(=O)C2COc3ccccc3C2)CC1 (configuration not stated)	none (no result: PLK1 PBD block, Sfp PPTase inh, MmCpn inh, CCT modulator)
Cc1cccc(N2CCN(C(=O)CN3C(=O)COc4ccc(S(=O)(=O)N5CCCC5)cc43)CC2C)c1 (configuration not stated)	none (no result: PLK1 PBD block, Sfp PPTase inh, MmCpn inh, CCT modulator)
O=C(N/N=C/c1c[nH]c2ccccc12)c1cccc(Cl)c1	none
O=C(NCc1ccccn1)C(=O)C1C(=O)Nc2ccccc21 (configuration not stated)	G9a block 50.1µM
CCOc1ccc(C2C(C(=O)c3ccc(C)o3)=C(O)C(=O)N2c2nc(C)c(C(=O)OC)s2)cc1 (configuration not stated)	PLK1 PBD block inconclusive, G9a block 10µM, Sfp PPTase inh 50µM, VDR inh inconclusive
O=C(Nc1c(F)cc(F)cc1Br)c1cc(S(=O)(=O)N2CCN(c3ccccn3)CC2)ccc1F	G9a block 50µM
COc1ccc(N2CCN(CC(O)COC(c3ccccc3)c3ccccc3)CC2)cc1 (configuration not stated)	G9a block 40µM
CCCN(CCC)C(=O)c1nn(C)c2c1CSc1ccc(C)cc1-2	none (no result: PLK1 PBD block, Sfp PPTase inh, MmCpn inh, CCT modulator)
CCOC(=O)c1c(/N=C/c2ccc(OC)cc2O)sc2c1CCN(C)C2	PLK1 PBD block inconclusive (no result: G9a block)
COc1ccc(CCNC(=O)c2cc(C)nc3c2c(C)nn3-c2ccc(C)cc2)cc1OC	none (no result: PLK1 PBD block, Sfp PPTase inh, MmCpn inh, CCT modulator)
COc1ccccc1C(=O)NNC(=S)NC(=O)c1cc(OC)c(OC)c(OC)c1	G9a block 12.6µM
CCC(Sc1nc2sc(C(=O)OC)c(C)c2c(=O)n1N)C(=O)N(CC)CC (configuration not stated)	none
Cc1ccc(OCC(=O)Nc2cc(C(C)(C)C)on2)cc1C	Sfp PPTase inh 45µM (no result: G9a block)
NC1(C(=O)O)CCc2cc(C(=O)O)ccc21 (configuration not stated)	G9a block 4.47µM, Sfp PPTase inh inconclusive (no result: PLK1 PBD block, MmCpn inh, CCT modulator)
COc1ccc(Nc2cc(C(=O)NCCCN3CCOCC3)c3ccccc3n2)cc1OC	none
COc1ccccc1CN1CCN(C(=O)c2cccc3ccccc23)CC1	none (no result: G9a block, Sfp PPTase inh, MmCpn inh)
Cc1c2cnn(-c3ccccc3)c(=O)c2c(C)n1CCCC(=O)Nc1cccc(F)c1	none (no result: PLK1 PBD block, Sfp PPTase inh, MmCpn inh, CCT modulator)
CCCC1CCC(=NNS(=O)(=O)c2ccc(C)c([N+](=O)[O-])c2)CC1 (configuration not stated)	PLK1 PBD block inconclusive, G9a block 7.1µM
COc1cc(C)ccc1OCCCn1c(-c2ccc(Cl)cc2)nc2ccccc2c1=O	none (no result: PLK1 PBD block, Sfp PPTase inh, MmCpn inh, CCT modulator)
CSc1nc2ccc(NC(=O)C3=NN(c4ccccc4)C(=O)CC3)cc2s1	G9a block 45µM
CCc1ccc(OCC(=O)Nc2ccc(N3CCN(S(C)(=O)=O)CC3)cc2)cc1	G9a block 79µM
CCOC(=O)c1sc(N2C(=O)C(O)=C(C(=O)c3ccc(C)o3)C2c2ccc(OC)c(OC)c2)nc1C (configuration not stated)	PLK1 PBD block inconclusive
COc1ccc(CN(Cc2ccc(C(=O)O)cc2)C(=S)Nc2ccccc2F)cc1OC	Sfp PPTase inh 50µM
C#CCOCCOCCOCCNc1nc(N2CCN(C(=O)[C@H](Cc3cc4ccccc4[nH]3)n3cc([C@@H](N)C(C)CC)nn3)CC2)nc(N2CCN(C(=O)[C@H](Cc3cc4ccccc4[nH]3)n3cc([C@@H](N)Cc4ccc(O)cc4)nn3)CC2)n1 (some centres not stated)	Sfp PPTase inh 50.1µM (no result: PLK1 PBD block, MmCpn inh, CCT modulator, VDR inh)
COc1ccc(OC)c(C(C[N+](=O)[O-])c2c(C)cc3ccccn23)c1 (configuration not stated)	G9a block 45µM
CC(=O)c1sc(NC(=O)CCS(=O)(=O)c2ccccc2)nc1C	none
Cc1cc2cc(CNC(=O)c3ccco3)ccc2n1C	G9a block inconclusive, Sfp PPTase inh 79µM
N#Cc1c(-c2ccccc2)nc(SCC(=O)Nc2nnc(C(F)(F)F)s2)[nH]c1=O	G9a block 50µM, VDR inh inconclusive
CCN1C(=O)[C@H]2[C@H]3[C@H](O)[C@H](O)C/C(=N/OC[C@@H](O)COCc4ccco4)[C@@H]3CC[C@@H]2C1=O	none (no result: PLK1 PBD block, G9a block, MmCpn inh, CCT modulator, VDR inh)
Cc1ccccc1C(=O)Nc1nnc(S(=O)(=O)N2CCCc3ccccc32)s1	none (no result: PLK1 PBD block, Sfp PPTase inh, MmCpn inh, CCT modulator)
Cc1cc(C)c(/C=N/NC(=O)c2nnn(-c3nonc3N)c2CN2CCC(C)CC2)c(C)c1	G9a block inconclusive
COc1cc(/C=N/N=C(N)N)ccc1OCc1ccccc1Cl	G9a block inconclusive, Sfp PPTase inh 25µM
COc1cccc(C2/C(=C(\O)c3ccc4c(c3)OCCO4)C(=O)C(=O)N2Cc2cccnc2)c1 (configuration not stated)	G9a block 56µM
Cc1ccc(OCC(=O)Nc2ccc(O)c(C(=O)O)c2)cc1C	G9a block 35µM
CC(CCc1ccccc1)N1CCN(Cc2ccccc2)CC1 (configuration not stated)	G9a block 11µM
Cc1ccc(Cn2c(C)c3cnn(CC(=O)NCCc4ccc(Cl)cc4)c(=O)c3c2C)cc1	none (no result: PLK1 PBD block, Sfp PPTase inh, MmCpn inh, CCT modulator)
COc1cccc2oc3ccc(C#Cc4ccccn4)cc3c(=O)c12	G9a block 50µM, MmCpn inh inconclusive
O=C(CSc1ccc(-c2ccco2)nn1)N1CCCC1	G9a block inconclusive, Sfp PPTase inh 50µM
O=C(O)c1cc(N/N=C/c2c[nH]c3ccccc23)ccc1Cl	PLK1 PBD block inconclusive, G9a block 45µM, VDR inh inconclusive
CN(C)c1cccc(C(=O)NCCCSc2ccccc2)c1	G9a block 40µM
Cc1ccc(NC(=O)CCS(=O)(=O)c2ccc(Br)s2)cc1	PLK1 PBD block 27µM
Cc1noc(C)c1-c1nc(NCc2ccccc2)c2ccccc2n1	VDR inh 35µM (no result: PLK1 PBD block, MmCpn inh, CCT modulator)
CCOC(=O)C(NC(=O)CC)(Nc1nc2c(s1)CCCC2)C(F)(F)F (configuration not stated)	G9a block inconclusive
CCCN1CCN(C(=O)c2oc3ccccc3c2NC(=O)COc2ccc(OC)cc2)CC1	VDR inh 20µM
COc1cccc2c(C)cc3nnc(SCC(=O)Nc4ccc(C)cc4)n3c12	none (no result: PLK1 PBD block, Sfp PPTase inh, MmCpn inh, CCT modulator)
CCOC(=O)c1ccc(N2C(=O)c3[nH]nc(-c4ccc(C)cc4)c3C2c2cccs2)cc1 (configuration not stated)	none (no result: PLK1 PBD block, Sfp PPTase inh, MmCpn inh, CCT modulator)
